From PubChem BioAssay AID504336 (NMMLSC, 2011)
Unmarked numbers belong to inactive results. The source made the active and inactive calls.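 Rule for the calls: active = compounds whose GFP signal falls below 65% of the DMSO control level; inconclusive = fewer than 70 yeast cells counted in the well; inactive = the rest.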

Test: TOR branch reporter RPL19A-GFP response – cell-based, S. cerevisiae, third cherry pick, flow cytometry, confirmation (AID 504336);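 note: median GFP fluorescence of all gated yeast cells by flow cytometry; ratio of well median fluorescence to plate mean of DMSO wells with DMSO = 100%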
Conditions: S. cerevisiae RPL19A-GFP strain, 3 h, at 10 µM, active compounds read low

Structure (SMILES) | GFP response relative to DMSO
COc1cccc2c(=O)c(C(=O)O)c[nH]c12 | 98.3%
Cc1ccc2c(Cl)cc(Cl)c(OCC(=O)O)c2n1 | 104%
COc1ccc(NC(=O)O/N=C2/CCCc3ccc(OC)cc32)cc1 | 104%
COc1ccccc1OCc1cc(C(=O)N2CCN(C)C(c3ccccc3)C2)no1 (centres undefined) | 101%
CCc1c(C)nc2c(OC)cccc2c1Cl | 102%
Cc1nc2c(O)cccc2cc1CO | 102%
Cc1cccc(N/C=C/C(=O)c2ccc(Cl)cc2)c1 | 99.6%
Cc1ccc(Nc2nc(N)[nH]c(=O)c2N=O)cc1 | 102%
O=C(Nc1nc(-c2ccccn2)cs1)c1ccccc1-n1cnnn1 | 98.8%
CC1=CN2C(=N)/C(=C/c3ccc(C)o3)C(=O)N=C2S1 | 101%
COc1cccc(N/C=C/C(=O)c2ccc(Cl)cc2)c1 | 101%
CN(C)CCCNc1cc(O)c2ncccc2c1 | 103%
Oc1ccc(F)c2cccnc12 | 101%
Cn1c(=O)c2c(n3cnnc13)-c1ccccc1CC21CCCC1 | 102%
C[n+]1cccc2cccc([O-])c21 | 98.3%
COC(=O)c1cc(=O)c2cccc(OC)c2[nH]1 | 101%
O=C(O)c1ccc2cccnc2c1O | 100%
C/C(=N\NC(=O)c1ccccc1)c1ccccc1F | 98.3%
COc1ccc(Nc2nc(NN)nc(C)c2[N+](=O)[O-])cc1 | 99.3%
OCCNc1ncnc2ccc(Br)cc12 | 99.8%

Structure (SMILES) | GFP response relative to DMSO
O=C(O)CCS(=O)(=O)c1nc(-c2cccs2)cc(C(F)(F)F)n1 | 97%
O=C(Nc1cccc2ccccc12)ON=C1CCCCC1 | 101%
Cc1ccc(NN2C(=O)C=C(c3ccccc3)C2=O)cc1 | 61.2% (active)
O=C(O)c1ccc2cccc(O)c2n1 | 102%
C/C(=N\NC(=O)c1cccc2ccccc12)c1cccnc1 | 98.3%
CS(=O)(=O)Oc1ccc(Br)c2cccnc12 | 99.3%
Nc1[nH]c(=O)nc(Nc2ccccc2)c1N=O | 101%
O=C(O)c1ccccc1-c1ccccc1C(=O)Nc1ccc(-c2nc3cc(Cl)ccc3o2)cc1 | 98.5%
O=C(O)c1ccc(C=NNC(=O)c2cccc3ccccc23)cc1 | 97.2%
CC1=CN2C(=N)/C(=C/c3ccc([N+](=O)[O-])o3)C(=O)N=C2S1 | 240%
CCOC(=O)CS(=O)(=O)c1nc(-c2ccccc2)cc(C(F)(F)F)n1 | 93.1%
CC(=O)CC(=O)Nc1ccc(C(N)=O)cc1 | 100%
OCc1ccc(O)c2ncccc12 | 101%
C/C(=C\C(=O)c1ccc(C)cc1)Nc1cccc(O)c1 | 99.3%
Cc1cn2c(N)c(C=C3C=C(Cl)C(=O)C(Cl)=C3)c(=O)nc2s1 | 104%
CC(=O)Nc1ccc(-c2nc3cc(Cl)ccc3o2)cc1 | 99.3%
C/C(=C\C(=O)c1ccccc1)Nc1ccc(O)cc1 | 100%
Nc1ccc(O)c2c1C(=O)c1ccccc1C2=O | 98.5%
CC(C)Nc1ncnc2ccc(Br)cc12 | 97.8%
